From PubChem BioAssay (Tox21)
Several values for one entry are separate records, joined by “and”; a condition that tells them apart may be missing. Equal values may be shown once. Results filed as inconclusive are left out. Entries that show only a call come without a potency. More than one record can exist for a structure, and the calls need not agree. Activity calls are given as the source filed them. Calls follow the shape of the dose curve; as a rule, active = well fitted curve in the direction sought with a large enough effect in the repeat runs; inconclusive = weak or mixed curves; inactive = no such curve, though single readings can be large; an effect the other way counts as inactive or inconclusive.

Key:
[1] = molecular target: Cytochrome P450 2C19 (Homo sapiens) (UniProt P33261); assay: Cytochrome P450 Family 2 Subfamily C Member 19 (CYP2C19) small molecule antagonists: luciferase reporter qHTS assay (AID 1671197); also: nearly all actives have a fitted effect of over 65% in size
Outline: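 Inhibition of CYP2C19 was scored from loss of luminescence in a P450-Glo proluciferin substrate assay, NADPH-started and run 1 h at 37C, with ketoconazole as positive control.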

[2] = molecular target: Cytochrome P450 2C9 (Homo sapiens) (UniProt P11712); assay: Cytochrome P450 Family 2 Subfamily C Member 9 (CYP2C9) small molecule antagonists: luciferase reporter qHTS assay (AID 1671198); also: nearly all actives have a fitted effect of over 50% in size
Outline: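 CYP2C9 activity was measured with a P450-Glo proluciferin substrate. Enzyme–substrate mix was held with compound for 10 min at room temperature, then NADPH regeneration solution was added for 1 h at 37C. Luciferin product was read as luminescence.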

[3] = molecular target: Cytochrome P450 1A2 (Homo sapiens) (UniProt P05177); assay: Cytochrome P450 Family 1 Subfamily A Member 2 (CYP1A2) small molecule antagonists: luciferase reporter qHTS assay (AID 1671199); also: nearly all actives have a fitted effect of over 50% in size
Outline: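 Steps: enzyme-substrate mix dispensed; test compounds and furafylline control pinned in; 10 min room temperature; NADPH regeneration solution added, 1 h; reaction stopped with luciferin detection reagent; luminescence read after 20 min.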

[4] = molecular target: Cytochrome P450 3A4 (Homo sapiens) (UniProt P08684); assay: Cytochrome P450 Family 3 Subfamily A Member 4 (CYP3A4) small molecule antagonists: luciferase reporter qHTS assay (AID 1671201); also: nearly all actives have a fitted effect of over 50% in size
Outline: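 qHTS, 1536-well. CYP3A4 + proluciferin substrate, cpd 10 min RT → NADPH regen 1 h RT → detection reagent 20 min → luminescence (RLU). Ketoconazole positive control.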

[5] = molecular target: Voltage-gated inwardly rectifying potassium channel KCNH2 (Homo sapiens) (UniProt Q12809); assay: Human Ether-a-go-go-Related Gene (hERG) channel small molecule antagonists: fluorescence cell-based qHTS assay (AID 1671200); also: nearly all actives have a fitted effect of over 50% in size
Outline: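 Fluorescence at 540 nm emission (480 nm excitation) was recorded kinetically for 2 min at 1-second intervals once the thallium-containing stimulus reached cells previously loaded with FluxOR II dye.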
Potency is read from the fitted curve at half-maximal effect.

Chain of Voltage-gated inwardly rectifying potassium channel KCNH2 (Homo sapiens) (Q12809 whole entry, looked up): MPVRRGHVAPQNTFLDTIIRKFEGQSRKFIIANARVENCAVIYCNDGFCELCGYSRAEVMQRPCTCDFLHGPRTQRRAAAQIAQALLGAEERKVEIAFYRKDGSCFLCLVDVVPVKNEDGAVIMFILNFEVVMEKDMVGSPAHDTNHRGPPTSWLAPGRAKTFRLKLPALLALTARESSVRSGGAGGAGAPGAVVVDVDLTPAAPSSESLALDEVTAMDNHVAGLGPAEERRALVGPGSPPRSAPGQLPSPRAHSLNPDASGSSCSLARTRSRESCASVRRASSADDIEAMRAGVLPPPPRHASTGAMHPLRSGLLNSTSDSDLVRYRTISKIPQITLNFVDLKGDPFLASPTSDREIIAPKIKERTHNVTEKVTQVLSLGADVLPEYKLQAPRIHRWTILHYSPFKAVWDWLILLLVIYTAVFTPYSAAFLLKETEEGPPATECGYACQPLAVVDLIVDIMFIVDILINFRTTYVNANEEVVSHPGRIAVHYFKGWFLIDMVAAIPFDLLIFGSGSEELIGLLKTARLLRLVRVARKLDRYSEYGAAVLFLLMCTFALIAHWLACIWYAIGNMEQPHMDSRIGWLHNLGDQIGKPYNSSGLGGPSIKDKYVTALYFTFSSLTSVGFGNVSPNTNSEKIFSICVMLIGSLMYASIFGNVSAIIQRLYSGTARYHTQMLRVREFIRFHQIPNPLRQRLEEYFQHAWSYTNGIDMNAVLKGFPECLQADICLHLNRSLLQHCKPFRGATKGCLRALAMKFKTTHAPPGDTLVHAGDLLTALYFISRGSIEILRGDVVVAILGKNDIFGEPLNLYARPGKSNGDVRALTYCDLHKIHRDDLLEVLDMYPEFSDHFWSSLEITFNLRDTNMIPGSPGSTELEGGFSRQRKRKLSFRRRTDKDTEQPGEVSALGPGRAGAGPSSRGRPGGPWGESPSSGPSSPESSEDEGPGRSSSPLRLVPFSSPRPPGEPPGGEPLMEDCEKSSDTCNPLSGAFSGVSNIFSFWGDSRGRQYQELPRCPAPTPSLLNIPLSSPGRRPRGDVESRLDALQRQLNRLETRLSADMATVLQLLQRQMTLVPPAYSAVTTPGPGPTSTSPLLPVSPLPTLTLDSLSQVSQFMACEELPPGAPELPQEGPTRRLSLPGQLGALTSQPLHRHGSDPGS
Chain of Cytochrome P450 2C19 (Homo sapiens) (P33261 whole entry, looked up): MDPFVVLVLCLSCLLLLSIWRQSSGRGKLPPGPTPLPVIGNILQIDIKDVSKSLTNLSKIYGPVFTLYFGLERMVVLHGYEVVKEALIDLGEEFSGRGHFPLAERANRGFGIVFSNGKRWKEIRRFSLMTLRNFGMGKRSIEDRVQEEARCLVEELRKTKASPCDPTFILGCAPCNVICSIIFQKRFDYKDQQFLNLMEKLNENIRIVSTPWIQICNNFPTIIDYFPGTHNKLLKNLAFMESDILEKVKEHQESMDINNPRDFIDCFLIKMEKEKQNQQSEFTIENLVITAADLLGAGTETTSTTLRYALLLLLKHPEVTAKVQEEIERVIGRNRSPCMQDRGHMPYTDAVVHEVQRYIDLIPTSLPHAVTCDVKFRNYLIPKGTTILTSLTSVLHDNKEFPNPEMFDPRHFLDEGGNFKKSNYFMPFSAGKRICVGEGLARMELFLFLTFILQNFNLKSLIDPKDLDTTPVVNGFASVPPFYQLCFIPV
Chain of Cytochrome P450 2C9 (Homo sapiens) (P11712 whole entry, looked up): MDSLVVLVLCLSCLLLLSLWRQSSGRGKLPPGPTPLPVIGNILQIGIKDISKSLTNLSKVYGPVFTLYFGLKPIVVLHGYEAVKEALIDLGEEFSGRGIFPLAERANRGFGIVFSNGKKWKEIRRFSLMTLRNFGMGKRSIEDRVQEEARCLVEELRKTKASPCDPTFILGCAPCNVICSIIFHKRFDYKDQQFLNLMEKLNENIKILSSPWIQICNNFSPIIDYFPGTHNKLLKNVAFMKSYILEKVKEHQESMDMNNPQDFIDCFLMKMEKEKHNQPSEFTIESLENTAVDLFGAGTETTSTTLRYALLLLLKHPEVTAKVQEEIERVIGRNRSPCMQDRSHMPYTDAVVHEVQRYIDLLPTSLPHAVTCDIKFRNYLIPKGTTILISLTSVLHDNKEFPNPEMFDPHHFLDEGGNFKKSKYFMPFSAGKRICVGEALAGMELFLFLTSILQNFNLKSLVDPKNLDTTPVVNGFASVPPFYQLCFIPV
Chain of Cytochrome P450 1A2 (Homo sapiens) (P05177 whole entry, looked up): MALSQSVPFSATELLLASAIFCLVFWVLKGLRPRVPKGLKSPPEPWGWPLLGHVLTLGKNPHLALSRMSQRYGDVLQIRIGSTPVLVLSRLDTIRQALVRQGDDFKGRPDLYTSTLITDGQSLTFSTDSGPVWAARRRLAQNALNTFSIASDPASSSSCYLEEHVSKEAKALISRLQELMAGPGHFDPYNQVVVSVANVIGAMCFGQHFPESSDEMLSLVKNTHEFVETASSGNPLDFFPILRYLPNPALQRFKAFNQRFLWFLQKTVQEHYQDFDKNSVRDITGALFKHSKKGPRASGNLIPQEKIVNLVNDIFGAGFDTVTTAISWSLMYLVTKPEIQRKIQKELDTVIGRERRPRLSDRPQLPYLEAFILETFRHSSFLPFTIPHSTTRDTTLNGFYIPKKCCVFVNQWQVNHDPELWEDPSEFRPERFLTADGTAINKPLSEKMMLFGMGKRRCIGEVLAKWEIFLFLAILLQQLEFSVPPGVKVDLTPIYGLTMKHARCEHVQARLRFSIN
Chain of Cytochrome P450 3A4 (Homo sapiens) (P08684 whole entry, looked up): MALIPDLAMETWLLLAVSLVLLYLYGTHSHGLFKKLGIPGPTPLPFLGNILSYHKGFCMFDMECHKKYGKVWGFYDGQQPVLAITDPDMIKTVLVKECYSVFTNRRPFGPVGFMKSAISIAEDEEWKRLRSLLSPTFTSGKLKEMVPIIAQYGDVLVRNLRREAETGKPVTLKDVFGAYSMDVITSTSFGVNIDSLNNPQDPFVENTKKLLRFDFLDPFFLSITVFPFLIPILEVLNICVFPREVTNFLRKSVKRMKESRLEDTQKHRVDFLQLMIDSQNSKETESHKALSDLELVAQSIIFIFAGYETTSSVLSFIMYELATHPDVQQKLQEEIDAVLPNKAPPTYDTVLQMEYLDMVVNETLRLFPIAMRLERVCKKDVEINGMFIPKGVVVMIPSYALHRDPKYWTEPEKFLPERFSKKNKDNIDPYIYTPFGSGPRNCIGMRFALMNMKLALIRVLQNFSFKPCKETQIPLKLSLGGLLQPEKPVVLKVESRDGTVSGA

Clc1ccc(Cl)cc1
Potency [1]: inactive | Potency [2]: inactive | Potency [3]: inactive | Potency [4]: inactive

CN(C)N=O
Potency [1]: inactive | Potency [2]: inactive | Potency [3]: inactive | Potency [5]: inactive | Potency [4]: inactive

[N-]=[N+]=[N-]
Potency [1]: 24.4 µM (active) and 50.2 µM (active) | Potency [2]: 38.6 µM (active) and 35.6 µM (active) | Potency [3]: 43.3 µM (active) and inactive | Potency [5]: inactive | Potency [4]: inactive

O=[N+]([O-])c1ccc([As](=O)(O)O)cc1
Potency [1]: inactive | Potency [2]: inactive | Potency [3]: inactive | Potency [5]: inactive | Potency [4]: inactive

O=[N+]([O-])c1ccccc1
Potency [1]: inactive | Potency [2]: inactive | Potency [3]: inactive | Potency [5]: inactive | Potency [4]: inactive

CCCCCOC(=O)c1ccccc1C(=O)OCCCCC
Potency [1]: 11.2 µM (active) and 7.96 µM (active) | Potency [2]: 28.2 µM (active) and 7.96 µM (active) | Potency [3]: 17.8 µM (active) and 8.94 µM (active) | Potency [5]: inactive

CC(C)(C)C(O)(CCc1ccc(Cl)cc1)Cn1cncn1 (stereo not drawn)
Potency [1]: 640 nM (active) and 448 nM (active) | Potency [2]: 3.21 µM (active) and 3.56 µM (active) | Potency [3]: 32.1 µM (active) and 28.3 µM (active) | Potency [5]: inactive | Potency [4]: 114 nM (active) and 200 nM (active)

C[C@]12CC[C@H]3[C@@H](CC[C@@]45O[C@@H]4C(O)=C(C#N)C[C@]35C)[C@@H]1CC[C@@H]2O
Potency [1]: inactive | Potency [2]: inactive | Potency [3]: inactive | Potency [5]: inactive | Potency [4]: inactive

c1ccc(-c2ccccc2)cc1
Potency [1]: inactive | Potency [2]: inactive | Potency [3]: inactive | Potency [5]: inactive | Potency [4]: inactive

CCN(CC)CCO
Potency [1]: inactive | Potency [2]: inactive | Potency [3]: inactive and 31.7 µM (active) | Potency [5]: inactive | Potency [4]: inactive

BrCCBr
Potency [1]: 69.1 µM (active) and inactive | Potency [2]: inactive | Potency [3]: 30.9 µM (active) and inactive | Potency [5]: inactive | Potency [4]: inactive

CCN(CC)c1ccccc1
Potency [1]: inactive | Potency [2]: inactive and 71 µM (active) | Potency [3]: inactive | Potency [5]: inactive | Potency [4]: inactive

COc1ccc2c3c1O[C@H]1[C@@H](O)C=C[C@H]4[C@@H](C2)N(C)CC[C@@]341
Potency [1]: inactive | Potency [2]: inactive | Potency [3]: inactive | Potency [5]: inactive | Potency [4]: inactive

CCNc1nc(NC(C)(C)C)nc(SC)n1
Potency [1]: 17.6 µM (active) and 39.9 µM (active) | Potency [2]: inactive | Potency [3]: 7.01 µM (active) and 7.96 µM (active) | Potency [5]: inactive | Potency [4]: inactive

O=[N+]([O-])c1ccc(Oc2ccc(Cl)cc2Cl)cc1
Potency [1]: 5.67 µM (active) and 5.64 µM (active) | Potency [2]: 28.4 µM (active) and 31.7 µM (active) | Potency [3]: 31.9 µM (active) and 22.4 µM (active) | Potency [5]: 19.5 µM (active) | Potency [4]: inactive

Nc1ccccc1C(=O)O
Potency [1]: inactive | Potency [2]: inactive | Potency [3]: 40.1 µM (active) and inactive | Potency [5]: inactive | Potency [4]: inactive

Cc1ccc(N)cc1Cl
Potency [1]: 7.18 µM (active) and 11.2 µM (active) | Potency [2]: 32.1 µM (active) and 35.6 µM (active) | Potency [3]: 1.28 µM (active) and 1.59 µM (active)

CC(C)C1(C)N=C(c2nc3ccccc3cc2C(=O)O)NC1=O (stereo not drawn)
Potency [1]: inactive | Potency [2]: inactive | Potency [3]: inactive | Potency [5]: inactive | Potency [4]: inactive

COC(=O)NC(=S)Nc1ccccc1NC(=S)NC(=O)OC
Potency [1]: 63.3 µM (active) and 22.4 µM (active) | Potency [2]: 39.9 µM (active) | Potency [3]: 31.7 µM (active)

CC(C)C#N
Potency [1]: 67.3 µM (active) and inactive | Potency [2]: inactive | Potency [3]: inactive | Potency [5]: inactive | Potency [4]: inactive

Nc1ccc(Oc2ccc(N)cc2)cc1
Potency [1]: 18.1 µM (active) and 20 µM (active) | Potency [2]: 14.4 µM (active) and 8.94 µM (active) | Potency [3]: inactive | Potency [5]: inactive | Potency [4]: 18.1 µM (active) and inactive

COCCl
Potency [1]: 33 µM (active) and 22.6 µM (active) | Potency [2]: inactive | Potency [3]: 20.1 µM (active) | Potency [4]: inactive

O=C(O)c1ccccn1
Potency [1]: inactive | Potency [2]: inactive | Potency [3]: inactive | Potency [5]: inactive | Potency [4]: inactive

CCOP(=S)(OCC)SCCSCC
Potency [1]: 3.67 µM (active) and 1.07 µM (active) | Potency [2]: 32.7 µM (active) and 15.1 µM (active) | Potency [3]: 26 µM (active) and 7.57 µM (active) | Potency [5]: inactive | Potency [4]: 4.12 µM (active) and 3.8 µM (active)

Nc1c(Cl)c(Cl)nc(C(=O)O)c1Cl
Potency [1]: inactive and 8.22 µM (active) | Potency [2]: inactive and 65.3 µM (active) | Potency [3]: 39.5 µM (active) and inactive | Potency [5]: inactive | Potency [4]: inactive

O=Cc1cccc(Oc2ccccc2)c1
Potency [1]: 16 µM (active) and 71 µM (active) | Potency [2]: 40.2 µM (active) | Potency [3]: 35.9 µM (active) and inactive | Potency [5]: inactive | Potency [4]: inactive
